About 270 (0.075%) of roughly 360,000 compounds were called active. Entries that show only a call come without a potency. Calls come from the whole dose curve; as a rule, active = well fitted activation curve with a large enough effect; inconclusive = small, poorly fitted or top-dose-only effect; inactive = no such curve, though single readings can be large or run the other way. Many of the other results were omitted from the sample, so actives are more common in it than they were.
These compounds were tested against Rap guanine nucleotide exchange factor 3 (Homo sapiens) (UniProt O95398) (assay: qHTS for Agonist of cAMP-regulated guanine nucleotide exchange factor 3 (EPAC1): primary screen). Conditions: biochemical assay; series mostly up to 154 µM.
Rap guanine nucleotide exchange factor 3 (Homo sapiens), sequence (O95398 whole entry, looked up): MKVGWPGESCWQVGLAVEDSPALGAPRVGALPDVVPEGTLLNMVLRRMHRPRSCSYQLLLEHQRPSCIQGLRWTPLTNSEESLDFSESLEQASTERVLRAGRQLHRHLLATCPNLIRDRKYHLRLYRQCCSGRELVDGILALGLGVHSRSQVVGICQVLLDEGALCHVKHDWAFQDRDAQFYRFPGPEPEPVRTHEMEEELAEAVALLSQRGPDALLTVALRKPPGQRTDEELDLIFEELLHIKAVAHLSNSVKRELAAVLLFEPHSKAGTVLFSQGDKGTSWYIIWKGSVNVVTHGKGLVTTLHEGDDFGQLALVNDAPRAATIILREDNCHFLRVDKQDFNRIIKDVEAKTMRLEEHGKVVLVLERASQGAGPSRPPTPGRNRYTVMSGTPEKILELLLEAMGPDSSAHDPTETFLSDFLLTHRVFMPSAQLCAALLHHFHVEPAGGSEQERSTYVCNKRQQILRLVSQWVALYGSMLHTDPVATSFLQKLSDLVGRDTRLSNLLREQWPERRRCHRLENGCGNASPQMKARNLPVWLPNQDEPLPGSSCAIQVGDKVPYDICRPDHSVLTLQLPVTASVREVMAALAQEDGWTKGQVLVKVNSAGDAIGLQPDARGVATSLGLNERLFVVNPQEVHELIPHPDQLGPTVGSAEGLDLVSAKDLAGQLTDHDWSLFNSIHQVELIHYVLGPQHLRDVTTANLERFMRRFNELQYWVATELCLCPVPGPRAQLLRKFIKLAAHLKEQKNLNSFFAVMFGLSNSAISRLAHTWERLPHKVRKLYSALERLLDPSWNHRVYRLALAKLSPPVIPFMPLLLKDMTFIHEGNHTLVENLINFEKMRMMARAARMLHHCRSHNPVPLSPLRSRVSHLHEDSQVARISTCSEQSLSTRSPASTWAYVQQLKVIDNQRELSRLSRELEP
Source text: In multi-cellular eukaryotic organisms, the effects of cAMP are transduced by two ubiquitously-expressed intracellular cAMP receptors, the classic protein kinase A/cAMP-dependent protein kinase (PKA/cAPK) and the more recently discovered exchange protein directly activated by cAMP/cAMP-regulated guanine nucleotide exchange factor (EPAC/cAMP-GEF). Both PKA and EPAC are ubiquitously expressed in all tissues, and an increase in intracellular cAMP levels will lead to the activation of both PKA and EPAC. Therefore, careful dissections of the individual role and relative contribution of EPAC and PKA within the overall cAMP signaling in various model systems are critical for further elucidating the mechanism of cAMP signaling. To date no EPAC-specific antagonists and agonist, as well as isoform-specific agonists have been reported, and developing EPAC-specific pharmacological probes to determine the physiological functions that EPAC play in the overall cAMP-mediated signaling remains a major challenge within the research field. Furthermore, identified regulators of EPAC may lead to new mechanism-based therapeutic strategies specifically targeting the EPAC / cAMP-signaling components as EPAC has been implicated to play important roles in major human pathological conditions such as diabetes, heart disease, and cancer.
This qHTS will be used to screen the Molecular Libraries Small Molecule Repository (MLSMR) as a concentration-titration series using the NCGC unique quantitative screening (qHTS) platform to find activators for EPAC1. In addition, this assay will also be used as a counterscreen for the EPAC2 qHTS. This fluorescent based assay is developed and validated for EPAC1 that measures exchange using EPAC effector Rap1 complex with BODIPY-GDP, a GDP analog with a tethered fluorophores. Activators are identified by monitoring the change in fluorescence signal as the exchanged free BODIPY-GDP has a reduced fluorescence compared to Rap1-bound BODIPY-GDP. Increase in signal (activation) is the desired outcome for the EPAC1 agonist while no activity in this assay is desired for the EPAC2 agonist counterscreen.
[1] de Rooij, J., Zwartkruis, F. J., Verheijen, M. H., Cool, R. H., Nijman, S. M., Wittinghofer, A., and Bos, J.L. (1998) Nature 396, 474-477
NIH Chemical Genomics Center [NCGC]
NIH Molecular Libraries Probe Centers Network [MLPCN]
Assay Submitter (PI): Xiaodong Cheng, The University of Texas Medical Branch
Briefly, three uL of reagents (100 nM EPAC1, 250 nM RAP1B-BODIPY-GDP, 50 uM GDP) were dispensed into a 1536-well Greiner black solid-bottom medium binding assay plate. Controls and test compounds (23 nL) were transferred to the plate via a Kalypsys pin tool equipped with a 1536-pin array. The plates were centrifuged at 1,000 rpm for 15 seconds followed by 5 minute incubation at room temperature. The assay plates were read at 5 minute intervals for 30 minutes in the ViewLux plate reader using 480nm excitation and 540nm emission filters. The results were normalized to the agonist positive control of 6.5 mM cAMP.
With `CC(C)N1CCC(=NNc2ccc([N+](=O)[O-])cc2S(=O)(=O)N2CCOCC2)CC1` the Potency was “inactive”.
`CCCCCn1c(SCCC(C)C)nc2c1c(=O)[nH]c(=O)n2C` was tested, and the Potency was “inactive”.
`Cc1ccc(S(=O)(=O)N2CCCCC2)cc1C(=O)N(C)CC(=O)Nc1cccc(F)c1` was tested, and the Potency was “inactive”.
In the case of `COCCN1C(=O)c2oc3c(C)cc(C)cc3c(=O)c2C1c1cccc(O)c1` (stereo not given), the Potency is reported as “inactive”.
`O=C(CCN1C(=O)c2ccncc2C1=O)Nc1cc(F)ccc1F` was tested, and the Potency was “inactive”.
For `Cc1cc2nc3c(=O)n(Cc4ccccc4)c(=O)[nH]c3nc2cc1N`, the Potency was 100 µM (active).
`O=C(Nc1cc2c3c(c1)CC(=O)N3CCC2)c1ccccc1F` was tested, and the Potency was “inactive”.
`CCOc1cc(/C=C2/N=C(c3ccc(C(C)(C)C)cc3)OC2=O)cc(Cl)c1OS(C)(=O)=O` was tested, and the Potency was “inactive”.
With `COCC(C)n1c(C)cc(C(=O)CSc2cc(C)c3ccccc3n2)c1C` (stereo not given) the Potency was “inactive”.
`CN(CC(=O)Nc1ccccc1[N+](=O)[O-])Cc1ccc(Br)cc1` was tested, and the Potency was “inactive”.
With `CCOc1ccc(CC(=O)Nc2ccc(S(=O)(=O)Nc3cc(C)on3)cc2)cc1OCC` the Potency was “inactive”.
`COc1cccc(-c2ccc3c(c2)S(=O)(=O)c2cccc(C(=O)O)c2C3=O)c1OC` was tested, and the Potency was “inactive”.
`CN1CCN(C2=NCCO2)CC1` was tested, and the Potency was “inactive”.
In the case of `NC(=O)C1=C[C@H](c2csc3ccccc23)C[C@H](OCc2ccc(CO)cc2)O1`, the Potency is reported as “inactive”.
`CCN(CC)S(=O)(=O)c1cc([N+](=O)[O-])ccc1NNC(=O)Nc1ccccc1` was tested, and the Potency was “inactive”.
`Cc1nc(NC(=O)C23CCC(C)(C(=O)O2)C3(C)C)sc1C` (stereo not given) was tested, and the Potency was “inactive”.
For `COc1ccccc1N1CCN(S(=O)(=O)CCNC(=O)c2ccc(OC(C)C)cc2)CC1`, the Potency was “inactive”.
With `O=S1(=O)N=C(N(CCO)/N=C/c2ccccc2F)c2ccccc21` the Potency was “inactive”.
For `CCN(CC(=O)Nc1c(F)cccc1F)C(=O)Cc1cccs1`, the Potency was “inactive”.
With `O=C(O)C1=C[C@H](c2cccs2)C[C@H](OCCCCO)O1` the Potency was “inactive”.
In the case of `O=C(NCCC1CCCCN1S(=O)(=O)c1ccc(Cl)cc1)C(=O)NCc1ccco1` (stereo not given), the Potency is reported as 50.1 µM (active).
In the case of `CCc1cccc(CC)c1N1C(=O)CC(Sc2ccccc2N)C1=O` (stereo not given), the Potency is reported as “inactive”.
`CCc1c(C)sc(NC(=O)OC)c1C(=O)N1CCOCC1` was tested, and the Potency was “inactive”.
In the case of `NC(=O)C1CCN(C(=O)c2ccc(-c3ccccc3)cc2)CC1`, the Potency is reported as “inactive”.
`O=C1c2cccnc2C(Nc2ccc(S(=O)(=O)N3CCCCCC3)cc2)N1Cc1ccccc1` (stereo not given) was tested, and the Potency was “inactive”.
For `CCCCC(=O)N(c1ccc(OC)cc1)C1C=CS(=O)(=O)C1` (stereo not given), the Potency was “inactive”.
`CS(=O)(=O)N1CCc2cc(C(=O)Nc3ccccc3Br)ccc21` was tested, and the Potency was “inactive”.
With `Cc1n[nH]c(=O)c2c1nnn2Cc1ccc(F)cc1` the Potency was “inactive”.
`Cc1ccccc1N1C(=O)C2ON(c3ccccc3)C(c3ccncc3)C2C1=O` (stereo not given) was tested, and the Potency was “inactive”.
For `O=C1CCC(C(=O)N2CCN(c3ccccc3Cl)CC2)CN1CC1CCCCC1` (stereo not given), the Potency was “inactive”.
`COCCn1c(SCC(=O)N2CCCCCC2)nc2c(c1=O)SCC2` was tested, and the Potency was “inactive”.
In the case of `O=C1CCC(=O)N1CCOP1(=O)COc2ccccc2OC1`, the Potency is reported as “inactive”.
`CC(C)Oc1ccc(C(=O)NC(C)(C)CO)cc1` was tested, and the Potency was “inactive”.
In the case of `CN(CC(O)COc1ccc(S(=O)(=O)N2CCOCC2)cc1Cl)C1CCCCC1` (stereo not given), the Potency is reported as “inactive”.
For `O=C(C[C@H]1CC[C@H]2[C@@H](COC[C@H](O)CN2C(=O)c2ccccn2)O1)N1CCN(c2ccccc2)CC1`, the Potency was “inactive”.
With `Cc1ccc(NC(=O)CN(C)C(=O)COC(=O)c2nccnc2N)cc1` the Potency was “inactive”.
`Cc1cc(OCC(=O)N(C)c2c(N)n(Cc3ccccc3)c(=O)[nH]c2=O)c(C(C)C)cc1Cl` was tested, and the Potency was “inactive”.
For `Cc1cccc(OCC(O)Cn2c(N3CCCCC3)nc3c2c(=O)[nH]c(=O)n3C)c1` (stereo not given), the Potency was “inactive”.
In the case of `CC(=O)c1c(C)[nH]c(C(=O)OCC(=O)Nc2sc3c(c2C#N)CCCC3)c1C`, the Potency is reported as “inactive”.
With `OCCN1CCOCCOCCN(CCO)CCN(CCO)CC1` the Potency was “inactive”.
In the case of `C=CCN(CC=C)C(=O)COC(=O)c1n[nH]c2ccccc12`, the Potency is reported as “inactive”.
`N#C/C(=C\N1CCOCC1)S(=O)(=O)c1ccc(Cl)cc1` was tested, and the Potency was “inactive”.
With `COc1ccc(NC(=O)C2CCC(CNS(=O)(=O)c3csc(C(N)=O)c3)CC2)cc1OC` (stereo not given) the Potency was “inactive”.
For `COc1ccc(OC)c(NC(=O)c2cc(-c3cc(F)ccc3OCC3CCCO3)n[nH]2)c1` (stereo not given), the Potency was “inactive”.
For `CCOC(=O)c1cc(-c2ccc(F)cc2)n(CC(=O)NCc2ccccn2)c1C`, the Potency was “inactive”.
`O=C(c1ccc(CS(=O)Cc2ccccc2Cl)o1)N1CCN(c2ccccc2)CC1` (stereo not given) was tested, and the Potency was “inactive”.
With `N#CCCCn1c(O)c(N=NC(=O)C(O)c2ccccc2)c2ccccc21` (stereo not given) the Potency was “inactive”.
For `Cc1ccc(CN2CCN(c3ccccc3Cl)CC2)o1`, the Potency was “inactive”.
For `CC[C@H](C)C(=O)N[C@H]1CCCN1C(=O)/C=C/c1ccccc1`, the Potency was “inactive”.
In the case of `COc1ccc(N2CCN(C(=O)CN3C(=O)COc4ccccc43)CC2)cc1`, the Potency is reported as “inactive”.
In the case of `Oc1ccc2ccc3cccc[n+]3c2c1`, the Potency is reported as 89.1 µM (active).
`CC(=O)c1ccc(N2CCN(S(=O)(=O)c3c(C)[nH]c(=O)[nH]c3=O)CC2)cc1` was tested, and the Potency was “inactive”.
`O=C(CSc1nnc2c(n1)[nH]c1ccccc12)NC1CCCCC1` was tested, and the Potency was “inactive”.
In the case of `CC(=O)c1cccc(NC(=O)N2CCCC2C(=O)NCCC(C)C)c1` (stereo not given), the Potency is reported as “inactive”.
With `O=c1ccc2c(-c3ccccc3S(=O)(=O)O)c3ccc(O)c(O)c3oc-2c1O` the Potency was “inactive”.
In the case of `Cc1cc(NC(=O)CN2C(=O)NC(C)(CCc3ccccc3)C2=O)no1` (stereo not given), the Potency is reported as “inactive”.
For `O=C1CCCN2N=C(SCC(=O)Nc3ccc(Br)cc3)SC2=N1`, the Potency was “inactive”.
With `O=C(NCCc1ccco1)C(=O)NCCC1CCCCN1S(=O)(=O)c1ccccc1` (stereo not given) the Potency was “inactive”.
For `NC(=O)C1CCN(C(=O)COc2ccc3c4c(c(=O)oc3c2)CCC4)CC1`, the Potency was “inactive”.
In the case of `CCN1C(=NCc2ccc(OC)cc2)N[C@@H](CCc2ccccc2)[C@H](C(=O)NCc2ccc(OC)cc2)[C@H]1C`, the Potency is reported as “inactive”.
`CC(=O)Nc1ccc(S(=O)(=O)NNC(=O)CCc2ccccc2)cc1` was tested, and the Potency was “inactive”.
With `CCOC(=O)c1cnn2c(SC)ncnc12` the Potency was “inactive”.
In the case of `CCC1(c2ccccc2)NC(=O)N(CC(=O)Nc2ccccc2C(=O)NC2CCCC2)C1=O` (stereo not given), the Potency is reported as “inactive”.
With `Cc1ccc(S(=O)(=O)N(C)C)cc1NC(=O)C1Cc2ccccc2CN1C(=O)c1ccco1` (stereo not given) the Potency was “inactive”.
With `Cc1ccc([C@H]2C[C@H](O)[C@@H](n3cc(COC(=O)c4ccccc4)nn3)CN2C(=O)C2CCCCC2)cc1` the Potency was “inactive”.
`O=C(C1CCN(c2nnc(-n3cccc3)s2)CC1)N1CCc2ccccc2C1` was tested, and the Potency was “inactive”.
In the case of `COC(=O)CN(c1cccc(C(C)=O)c1)S(C)(=O)=O`, the Potency is reported as “inactive”.
`CC1CCN(c2ccc3c(c2)S(=O)(=O)c2cc(C(=O)O)ccc2C3=O)CC1` was tested, and the Potency was “inactive”.
With `COc1cc(Cl)c(C)cc1NC(=O)CSc1nnc(CN2CCCC2)o1` the Potency was “inactive”.
With `Cc1ccc(C)c(S(=O)(=O)N2CCCOC2CNC(=O)C(=O)NC2CCCCC2)c1` (stereo not given) the Potency was “inactive”.
With `CCOc1ccccc1C(=O)NC1CC2CCCC(C1)N2Cc1ccccc1` (stereo not given) the Potency was “inactive”.
`O=C(NC(C(=O)NCCN1CCOCC1)C12CC3CC(CC(C3)C1)C2)C1CCCCC1` (stereo not given) was tested, and the Potency was “inactive”.
For `Cn1c(=O)[nH]c(=O)c2c1[nH]c(=S)n2Cc1ccccc1`, the Potency was “inactive”.
In the case of `CC(C)Cc1ccc(S(=O)(=O)N2CCN(C(=O)c3ccco3)CC2)cc1`, the Potency is reported as “inactive”.
`Cc1ccc2c(c1)N(CC(=O)N1CCC(O)CC1)C(=O)CO2` was tested, and the Potency was “inactive”.
For `O=C(NC(=S)Nc1ccc(Br)cc1F)C1CCCCC1`, the Potency was “inactive”.
For `CO/N=C/c1cn(-c2ccc(Cl)cc2)nn1`, the Potency was “inactive”.
In the case of `Cc1ccc2c(CSc3nncs3)cc(=O)oc2c1`, the Potency is reported as “inactive”.
`COc1cccc(N2CC(NC(=O)c3ccc4ccccc4c3)CC2=O)c1` (stereo not given) was tested, and the Potency was “inactive”.
For `Cn1c(NC(=O)c2ccco2)c(-c2ccccc2Cl)c(=O)c2ccccc21`, the Potency was “inactive”.
Note: nearly all actives have a fitted effect of over 60% in size.
Potency is the fitted concentration of half-maximal effect.
